An excerpt weighted towards active compounds, which were near 4.5% of everything screened.
Mdm2 MdmX PPI: inhibitors of human Mdm2-MdmX association, primary screen, cell-based, luminescence, split luciferase, SaOS-2, uHTS; Protein Mdm4 (Homo sapiens) + E3 ubiquitin-protein ligase Mdm2 (Homo sapiens), …; SaOS-2 split-luciferase Mdm2/MdmX complementation; inhibition, % at 8 µM; 330,000 compounds, 3% hits; AID 485346, 2010;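 active = inhibition of at least 50% at 8 µM in the primary screen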
697 NFkB inh: inhibitors of PMA/ionomycin-induced NF-kB reporter, 697 cells, primary screen, B-cell NF-kB inhibitor project, cell-based, luminescence, uHTS; 697 B-cell NF-kB luciferase reporter, 16 h; inhibition, % at 4 µM; 330,000 compounds, 0.33% hits; in the data active = inhibition above about 35%
Gli-Sufu block: Gli-Sufu pathway antagonists, primary screen, luciferase luminescence, Sufu-KO-LIGHT cells, uHTS | Sufu-KO-LIGHT fibroblasts, Gli luciferase reporter luminescence | inhibition, % at 5 µM | 340,000 compounds, 0.74% hits | AID 588413, 2011;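 active = inhibition above about 55%, limit read from the data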;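 also: 0% = DMSO-treated cells and 100% = wells with medium but no cells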
CSC inhib: cancer stem cell viability inhibitors, primary screen, luminescence | cancer stem cell-like cells viability | inhibition, % at 7.5 µM | 300,000 compounds, 1.1% hits; in the data active = inhibition above about 75%; tested in HMLE shEcad cells
Jurkat NFkB inh: inhibitors of induced NF-kB luciferase reporter, primary screen, TCR NF-kB activation inhibitor project, cell-based, luminescence, uHTS; Jurkat, PMA/ionomycin-induced NF-kB luciferase reporter; inhibition, % at 4 µM; 330,000 compounds, 0.53% hits; AID 435003, 2010; in the data active = inhibition above about 50%
Beta cell apopt: inhibitors of cytokine-induced beta cell apoptosis, primary screen, luminescence. INS-1E cytokine-induced death, ATP luminescence, 48 h; percent of positive-control rescue, neutral wells zero. protection from apoptosis, % (no concentration beside the values). 300,000 compounds, 0.8% hits;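 active = Every replicate reaches about 75%, or at least half do and their mean reaches it too, limit read from the data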;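 also: 0% = cytokine-treated negative control wells and 100% = positive control rescue; higher means more ATP so stronger rescue from cytokine killing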
Gli-Sufu confirm: Gli-SUFU pathway antagonists, confirmation, single concentration, luciferase luminescence, Sufu-KO-LIGHT cells. shares compounds with Gli-Sufu block. Gli luciferase reporter. inhibition, % at 5 µM. 2,500 compounds, 40% hits;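 active = mean inhibition at 5 µM reaching about 45%, limit read from the data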;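 also: plate controls were DMSO-treated cells for no effect and wells lacking cells for full effect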
SufuKO cytotox: cytotoxicity in Sufu-KO-LIGHT cells, confirmation, cytotoxicity control for Gli-SUFU antagonist project, cell-based, ATP luminescence, single concentration | cytotoxicity, % at 5 µM | shares compounds with Gli-Sufu block | 2,500 compounds, 32% hits;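 active = mean cytotoxicity at 5 µM above about 25%, limit read from the data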;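 also: cells exposed to compound overnight for roughly 16 to 18 hours; plate controls were DMSO wells with cells for no effect and medium without cells for full effect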
Wnt3a counter: Wnt3a reporter signal inhibition, confirmation, counter-screen for Gli-SUFU antagonist project, Wnt-LIGHT cells, luminescence, single concentration. shares compounds with Gli-Sufu block. Wnt3a-driven luciferase reporter. inhibition, % at 6.25 µM. 2,500 compounds, 20% hits. AID 651995, 2013;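 active = mean inhibition above about 25%, limit read from the data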
Active calls of the source: *; / = no result shown.

SMILES | Mdm2 MdmX PPI | 697 NFkB inh | Gli-Sufu block | CSC inhib | Jurkat NFkB inh | Beta cell apopt | Gli-Sufu confirm | SufuKO cytotox | Wnt3a counter
CCOc1ccc(Br)cc1S(=O)(=O)Nc1cccc(S(=O)(=O)Nc2ccccc2C(=O)O)c1 | 3 | 2 | 55* | 3 | -6 | 1 | 20 | 19 | -11
CCC(C)[C@H]1CN=C(N)N1CCc1cccc2ccccc12 (stereo not given in full) | 40 | -25 | 62* | -17 | 21 | / | 66* | 24 | 8
O=c1[nH]c(Nc2ccc3c(c2)OCCO3)nnc1Cc1ccc(Cl)cc1 | -2 | -8 | 0 | 12 | -25 | -5 | / | / | /
CN(C)S(=O)(=O)c1ccc(NC(=O)CCCNC(=O)c2ccc(Cl)cc2)cc1 | -15 | 0 | -6 | -7 | 15 | -5 | / | / | /
COc1ccc(Cl)cc1C(=O)Nc1ccccc1N1CCN(C(=O)C(C)C)CC1 | 17 | 3 | 50 | -8 | -12 | 2 | 24 | 34* | -54
O=C(Nc1nc(-c2cccs2)cs1)c1cccc(S(=O)(=O)N2CCCCCC2)c1 | 1 | -31 | 61* | 25 | -17 | 2 | 58* | -5 | -81
N#CC1=C(N)Oc2cc(N)ccc2C1c1ccccc1Cl (stereo not given) | 39 | 1 | 1 | -3 | -3 | 2 | / | / | /
Cc1ccc(S(=O)(=O)N2CCCCC2)cc1NC(=O)c1ccc(Cl)nc1 | 17 | 5 | -7 | / | -1 | / | / | / | /
CCc1ccccc1-n1nnnc1SCC(=O)Nc1ccc(N2CCN(C)CC2)cc1 | 21 | -25 | 20 | 22 | -13 | -7 | / | / | /
CCN(CC)S(=O)(=O)c1cccc(NC(=O)CCSc2ccc(Cl)cc2)c1 | / | / | 51 | 5 | / | -1 | 10 | 28* | -33
N#Cc1ccc(COC(=O)C2CCC(=O)N2)cc1 (stereo not given) | -19 | -5 | 99* | 11 | -4 | -4 | 10 | 3 | -5
Cc1cccnc1Nc1nc(-c2ccc(O)cc2O)cs1 | 5 | -62 | -41 | 29 | -77 | -8 | / | / | /
O=Cc1cn(-c2ccccc2)nc1-c1cccnc1 | -13 | 4 | 54 | 3 | 1 | 0 | 21 | 12 | 5
COc1ccccc1CCNC(=O)CNC(=O)c1ccc2ccccc2c1 | -38 | -12 | 57* | -14 | 1 | 2 | 9 | 9 | -27
Cn1ncc2c(NCc3ccccc3)ncnc21 | -21 | 9 | 0 | -12 | -5 | 1 | / | / | /
CCn1c(=NC(=O)CS(=O)(=O)c2ccc(C)cc2)sc2cccc(OC)c21 | 10 | -9 | 68* | 43 | 33 | / | 61* | 23 | 37*
COc1cnc(SCC(=O)O)[nH]c1=O | 17 | 4 | 62* | -9 | 0 | -9 | 14 | 7 | 12
CCN(c1ccccc1)S(=O)(=O)c1ccc(N2CCN(c3ccc(O)cc3)CC2)nc1 | 5 | -21 | 55* | 53 | -2 | -10 | 29 | 4 | -24
CCCCCCCCCc1nc2sc3c(c2c(=O)n1NC(=O)c1ccc([N+](=O)[O-])cc1)CC(C)(C)OC3 | 37 | -12 | 1 | -21 | -6 | 0 | / | / | /
CCC(=O)c1ccc(OCC(=O)OCC(=O)N(CCC#N)c2ccc3c(c2)OCCO3)cc1 | -15 | 3 | 0 | / | 4 | 3 | / | / | /
CCC(C)[C@H]1CN=C(N)N1CCCc1cc(OC)c(OC)c(OC)c1 (stereo not given in full) | 12 | 4 | -7 | -6 | -15 | -2 | / | / | /
